According to PubChem BioAssay AID1159580 (chemical genetic matrix, 2015):
Several values for one entry are separate records, joined by “and”; a condition that tells them apart may be missing. Identical values can stand only once. Out of some 5,500 compounds screened, about 2,000 (36%) were called active. Roughly 18% stayed inconclusive and do not appear here. Rule as the data show it: active = normalized growth mostly below about 0.91 (no sharp cut-off); inconclusive = no clear call, values can overlap the other calls; inactive = mostly above about 0.92. The list shows a part of the results.

Experiment: chemical genetic growth profiling, strain panel (AID 1159580);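 also: tested at 20 µM; growth read once vehicle control cultures reached saturation at 30 °C; 1 = growth at the plate median or of vehicle wells; lower values mean less growth of the strain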
Conditions: growth OD

Measured: normalized growth

O=C(O)c1cccnc1C(=O)O
inactive: S. cerevisiae deletion strains, locus YJR066W, strain TOR1, active compounds read low 0.979 | S. cerevisiae deletion strains, locus YJR075W, strain HOC1, active compounds read low 1.08 | S. cerevisiae deletion strains, locus YKL009W, strain mrt4, active compounds read low 1.03 | S. cerevisiae deletion strains, locus YKL068W, active compounds read low 0.982 | S. cerevisiae deletion strains, locus YKL085W, strain MDH1 (second series), active compounds read low 0.982 | S. cerevisiae deletion strains, locus YKL085W, strain MDH1, active compounds read low 0.982 | S. cerevisiae deletion strains, locus YKL160W, strain elf1, active compounds read low 0.999 | S. cerevisiae deletion strains, locus YKL190W, strain CNB1, active compounds read low 1.01 | S. cerevisiae deletion strains, locus YKR001C, strain vps1, active compounds read low 0.986 | S. cerevisiae deletion strains, locus YKR026C, strain gcn3, active compounds read low 0.981 | S. cerevisiae deletion strains, locus YKR091W, strain srl3, active compounds read low 0.999 | S. cerevisiae deletion strains, locus YLL001W, strain dnm1, active compounds read low 1.04 | S. cerevisiae deletion strains, locus YLL026W, active compounds read low 1.01 | S. cerevisiae deletion strains, locus YLL041C, strain sdh2, active compounds read low 1 | S. cerevisiae deletion strains, locus YLR027C, strain aat2, active compounds read low 1.01 | S. cerevisiae deletion strains, locus YLR039C, strain RIC1, active compounds read low 1.08 | S. cerevisiae deletion strains, locus YLR058C, strain SHM2, active compounds read low 1.02 | S. cerevisiae deletion strains, locus YLR102C, strain apc9, active compounds read low 0.985 | S. cerevisiae deletion strains, locus YLR113W, strain HOG1, active compounds read low 0.996 | S. cerevisiae deletion strains, locus YLR221C, strain rsa3, active compounds read low 1.04 | S. cerevisiae deletion strains, locus YLR258W, strain gsy2, active compounds read low 1.01 | S. cerevisiae deletion strains, locus YLR262C, strain YPT6 (second series), active compounds read low 1.01 | S. cerevisiae deletion strains, locus YLR262C, strain YPT6, active compounds read low 1.09 | S. cerevisiae deletion strains, locus YLR268W, strain sec22, active compounds read low 1.01 | S. cerevisiae deletion strains, locus YLR320W, strain mms22, active compounds read low 1.04 | S. cerevisiae deletion strains, locus YLR330W, strain CHS5, active compounds read low 1.01 | S. cerevisiae deletion strains, locus YLR342W, strain FKS1 (second series), active compounds read low 1.01 | S. cerevisiae deletion strains, locus YLR342W, strain FKS1, active compounds read low 1.01 | S. cerevisiae deletion strains, locus YLR357W, strain rsc2, active compounds read low 0.987 | S. cerevisiae deletion strains, locus YLR370C, strain arc18, active compounds read low 0.984 | S. cerevisiae deletion strains, locus YLR371W, strain rom2, active compounds read low 0.986 | S. cerevisiae deletion strains, locus YLR384C, strain iki3, active compounds read low 1.01 | S. cerevisiae deletion strains, locus YLR418C, strain cdc73, active compounds read low 1.04 | S. cerevisiae deletion strains, locus YML016C, strain PPZ1, active compounds read low 1.01 | S. cerevisiae deletion strains, locus YML032C, strain rad52, active compounds read low 1.01 | S. cerevisiae deletion strains, locus YML120C, strain ndi1, active compounds read low 1 | S. cerevisiae deletion strains, locus YML124C, strain tub3, active compounds read low 0.989 | S. cerevisiae deletion strains, locus YMR058W, strain fet3, active compounds read low 1 | S. cerevisiae deletion strains, locus YMR078C, strain ctf18, active compounds read low 0.99 | S. cerevisiae deletion strains, locus YMR125W, strain sto1, active compounds read low 1 | S. cerevisiae deletion strains, locus YMR129W, active compounds read low 0.987 | S. cerevisiae deletion strains, locus YMR205C, strain PFK2, active compounds read low 0.988 | S. cerevisiae deletion strains, locus YMR223W, strain ubp8, active compounds read low 1.01 | S. cerevisiae deletion strains, locus YMR231W, strain pep5, active compounds read low 0.996 | S. cerevisiae deletion strains, locus YMR307W, strain GAS1, active compounds read low 1.02 and 0.993 | S. cerevisiae deletion strains, locus YNL067W, strain RPL9B, active compounds read low 1.06 | S. cerevisiae deletion strains, locus YNL071W, strain lat1, active compounds read low 0.998 | S. cerevisiae deletion strains, locus YNL128W, strain TEP1, active compounds read low 1.03 and 1.01 | S. cerevisiae deletion strains, locus YNL175C, strain NOP13, active compounds read low 1.02 | S. cerevisiae deletion strains, locus YNL183C, strain NPR1, active compounds read low 0.934 | S. cerevisiae deletion strains, locus YNL197C, strain WHI3, active compounds read low 1.01 | S. cerevisiae deletion strains, locus YNL209W, strain ssb2, active compounds read low 0.994 | S. cerevisiae deletion strains, locus YNL224C, strain SQS1, active compounds read low 0.998 | S. cerevisiae deletion strains, locus YNL233W, strain BNI4, active compounds read low 1.06 | S. cerevisiae deletion strains, locus YNL248C, strain rpa49, active compounds read low 0.997 | S. cerevisiae deletion strains, locus YNL250W, strain rad50, active compounds read low 0.984 | S. cerevisiae deletion strains, locus YNL271C, strain bni1, active compounds read low 0.962 | S. cerevisiae deletion strains, locus YNL298W, strain CLA4, active compounds read low 0.977 | S. cerevisiae deletion strains, locus YNL307C, strain MCK1, active compounds read low 1.01 | S. cerevisiae deletion strains, locus YNL322C, strain KRE1 (second series), active compounds read low 0.985 | S. cerevisiae deletion strains, locus YNL322C, strain KRE1, active compounds read low 1.01 | S. cerevisiae deletion strains, locus YNR049C, strain mso1, active compounds read low 0.989 | S. cerevisiae deletion strains, locus YNR052C, strain pop2, active compounds read low 0.996 | S. cerevisiae deletion strains, locus YOL006C, strain TOP1, active compounds read low 1.11 | S. cerevisiae deletion strains, locus YOL012C, strain htz1 1.66 | S. cerevisiae deletion strains, locus YOL147C, strain pex11, active compounds read low 0.99 | S. cerevisiae deletion strains, locus YOR001W, strain rrp6, active compounds read low 1.04 | S. cerevisiae deletion strains, locus YOR061W, strain CKA2, active compounds read low 1.02 | S. cerevisiae deletion strains, locus YOR069W, strain VPS5, active compounds read low 1.02 | S. cerevisiae deletion strains, locus YOR070C, strain gyp1, active compounds read low 0.998 | S. cerevisiae deletion strains, locus YOR080W, strain dia2, active compounds read low 0.974 | S. cerevisiae deletion strains, locus YOR083W, strain WHI5 (second series), active compounds read low 1.03 | S. cerevisiae deletion strains, locus YOR083W, strain WHI5, active compounds read low 0.945 | S. cerevisiae deletion strains, locus YOR106W, strain vam3, active compounds read low 0.991 | S. cerevisiae deletion strains, locus YOR136W, strain idh2, active compounds read low 1.02 | S. cerevisiae deletion strains, locus YOR144C, strain elg1, active compounds read low 0.979 | S. cerevisiae deletion strains, locus YOR184W, strain ser1, active compounds read low 0.998 | S. cerevisiae deletion strains, locus YOR231W, strain MKK1, active compounds read low 1.03 | S. cerevisiae deletion strains, locus YOR265W, strain rbl2, active compounds read low 0.989 | S. cerevisiae deletion strains, locus YOR270C, strain vph1, active compounds read low 0.984 | S. cerevisiae deletion strains, locus YOR290C, strain snf2, active compounds read low 0.987 | S. cerevisiae deletion strains, locus YOR316C, strain cot1, active compounds read low 0.993 | S. cerevisiae deletion strains, locus YPL051W, strain arl3, active compounds read low 1.02 | S. cerevisiae deletion strains, locus YPL055C, strain LGE1, active compounds read low 1.11 | S. cerevisiae deletion strains, locus YPL078C, strain atp4, active compounds read low 1.05 | S. cerevisiae deletion strains, locus YPL106C, strain sse1, active compounds read low 1.06 | S. cerevisiae deletion strains, locus YPL240C, strain hsp82, active compounds read low 0.994 | S. cerevisiae deletion strains, locus YPL256C, strain CLN2, active compounds read low 1 | S. cerevisiae deletion strains, locus YPR119W, strain clb2, active compounds read low 0.988 | S. cerevisiae deletion strains, locus YPR141C, strain kar3, active compounds read low 0.978 | S. cerevisiae deletion strains, locus YPR163C, strain tif3, active compounds read low 0.996 | S. cerevisiae deletion strains, locus YPR167C, strain met16, active compounds read low 0.983 | S. cerevisiae deletion strains, strain wtn01, active compounds read low 0.997 | S. cerevisiae strains, strain wild type, active compounds read low 1.02
